The supplement of paper PMC9023506
Structures can show the parent of a compound that is named as a salt.

Columns and labels:
Details in all cases: 10 µM; exposure time: 3 h pre-incubation + 3 h imaging
[1] = tested on: Danio rerio larvae (5 dpf); assay: excitability to 1-s acoustic pulses, difference vs DMSO (percentage points (treated minus DMSO)); higher = more of the behaviour than the DMSO vehicle control
How it was run: (§1)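 5-dpf wild-type zebrafish larvae in 96-well ProxiPlates were exposed to library drugs at 10 µM (diluted 1000× from DMSO stocks into egg water). There were 48 larvae per drug, exposed 3 h before and 3 h during imaging at 28.5 °C. Images taken every 6 s covered a 3-h program of rest, moving coloured lines and acoustic pulses, and an ImageJ macro scored movement and upper-half location. Each behaviour score is the treated-group mean minus the DMSO vehicle mean, in percentage points.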

[2] = tested on: Danio rerio larvae (5 dpf); assay: optomotor response to blue moving lines, difference vs DMSO (percentage points (treated minus DMSO)); higher = more of the behaviour than the DMSO vehicle control
How it was run: as §1

[3] = tested on: Danio rerio larvae (5 dpf); assay: optomotor response to green moving lines, difference vs DMSO (percentage points (treated minus DMSO)); higher = more of the behaviour than the DMSO vehicle control
How it was run: as §1

[4] = tested on: Danio rerio larvae (5 dpf); assay: optomotor response to red moving lines, difference vs DMSO (percentage points (treated minus DMSO)); higher = more of the behaviour than the DMSO vehicle control
How it was run: as §1

[5] = tested on: Danio rerio larvae (5 dpf); assay: startle response to 20-s acoustic pulses, difference vs DMSO (percentage points (treated minus DMSO)); higher = more of the behaviour than the DMSO vehicle control
How it was run: as §1

[6] = tested on: Danio rerio larvae (5 dpf); assay: optomotor response to fast red moving lines, difference vs DMSO (percentage points (treated minus DMSO)); higher = more of the behaviour than the DMSO vehicle control
How it was run: as §1

[7] = tested on: Danio rerio larvae (5 dpf); assay: habituation to 1-s acoustic pulses, difference vs DMSO (percentage points (treated minus DMSO)); higher = more of the behaviour than the DMSO vehicle control
How it was run: as §1

[8] = tested on: Danio rerio larvae (5 dpf); assay: activity during period 15 (no stimuli), difference vs DMSO (percentage points (treated minus DMSO)); higher = more of the behaviour than the DMSO vehicle control
How it was run: as §1

Question: `CC(C)(C#N)c1cc(Cn2cncn2)cc(C(C)(C)C#N)c1` [Anastrozole] was tested. Which “excitability to 1-s acoustic pulses” value [1] did it give?
Answer: The value was 3.65.

Question: What about the “optomotor response to blue moving lines” value [2] of the same compound?
Answer: Its value is -5.16.

Question: And the “optomotor response to green moving lines” value [3]?
Answer: Its value is -2.71.

Question: What does the source list for `OC(c1cc(C(F)(F)F)nc2c(C(F)(F)F)cccc12)C1CCCCN1` (configuration not stated) [Mefloquine hydrochloride]?
Answer: optomotor response to red moving lines [4]: 8.36; startle response to 20-s acoustic pulses [5]: -13.3

Question: What does the source list for `COC(c1ccccc1)(c1ccccc1)[C@H](Oc1nc(C)cc(C)n1)C(=O)O` [Ambrisentan]?
Answer: excitability to 1-s acoustic pulses [1]: -1.87; optomotor response to red moving lines [4]: -4.02; startle response to 20-s acoustic pulses [5]: 5.96; optomotor response [6]: -12.3

Question: `OCCN(CCO)c1nc(N2CCCCC2)c2nc(N(CCO)CCO)nc(N3CCCCC3)c2n1` [Dipyridamole] was tested. Which “habituation to 1-s acoustic pulses” value [7] did it give?
Answer: The value was 0.822.

Question: And the “optomotor response to red moving lines” value [4]?
Answer: The value was -6.85.

Question: What about the “activity during period 15” value [8] of the same compound?
Answer: The value was -5.46.

Question: Which “optomotor response to blue moving lines” value [2] does the source give for `CN(C)CC/C=C1/c2ccccc2COc2ccc(CC(=O)O)cc21` [Olopatadine hydrochloride] here?
Answer: The value was -0.0571.

Question: And the “optomotor response to green moving lines” value [3]?
Answer: The value was 5.77.

Question: What about the “startle response to 20-s acoustic pulses” value [5] of the same compound?
Answer: The value was 0.514.

Question: How did the “optomotor response to red moving lines” value [4] turn out when `NS(=O)(=O)c1cc2c(cc1Cl)NC(C1CC3C=CC1C3)NS2(=O)=O` (configuration not stated) [Cyclothiazide] was run?
Answer: Its value is -6.66.

Question: What about the “activity during period 15” value [8] of the same compound?
Answer: The value was 3.93.

Question: And the optomotor response [6]?
Answer: The optomotor response was -3.47.

Question: What does the source list for `COc1cc2nccc(Oc3ccc(NC(=O)C4(C(=O)Nc5ccc(F)cc5)CC4)cc3)c2cc1OC`?
Answer: habituation to 1-s acoustic pulses [7]: -4.53; excitability to 1-s acoustic pulses [1]: 17.1; optomotor response to red moving lines [4]: -13.9; optomotor response to green moving lines [3]: 9.65; optomotor response [6]: -16.9

Question: For `Cc1c(-c2ccc(O)cc2)n(Cc2ccc(OCCN3CCCCCC3)cc2)c2ccc(O)cc12` [Bazedoxifene acetate], which “optomotor response to blue moving lines” value [2] is on record?
Answer: The value was 1.43.

Question: What does the source list for `CC(C)Nc1cccnc1N1CCN(C(=O)c2cc3cc(NS(C)(=O)=O)ccc3[nH]2)CC1` [Delavirdine mesylate]?
Answer: optomotor response to blue moving lines [2]: -0.42; optomotor response to green moving lines [3]: -4.7

Question: Which “habituation to 1-s acoustic pulses” value [7] does the source give for `NC(=O)OCC(COC(N)=O)c1ccccc1` [Felbamate] here?
Answer: Its value is 2.95.

Question: And the “activity during period 15” value [8]?
Answer: The value was 0.376.

Question: And the “optomotor response to blue moving lines” value [2]?
Answer: Its value is -1.4.

Question: And the “optomotor response to green moving lines” value [3]?
Answer: Its value is -9.03.

Question: How did the “habituation to 1-s acoustic pulses” value [7] turn out when `CCC(C)(C)C(=O)O[C@H]1C[C@@H](C)C=C2C=C[C@H](C)[C@H](CC[C@@H]3C[C@@H](O)CC(=O)O3)[C@H]21` [Simvastatin] was run?
Answer: Its value is -1.13.

Question: What about the “activity during period 15” value [8] of the same compound?
Answer: Its value is -3.71.

Question: And the “optomotor response to blue moving lines” value [2]?
Answer: Its value is -4.79.

Question: What about the optomotor response [6] of the same compound?
Answer: The optomotor response was -13.2.

Question: For `CN(C)C(=N)NC(=N)N` [Metformin hydrochloride], which “optomotor response to red moving lines” value [4] is on record?
Answer: The value was 17.8.

Question: And the “startle response to 20-s acoustic pulses” value [5]?
Answer: The value was -1.12.

Question: With `NS(=O)(=O)c1cc(C(=O)O)c(NCc2ccco2)cc1Cl` [Furosemide] as the compound, how does the “optomotor response to red moving lines” value [4] read?
Answer: The value was 4.84.

Question: What about the “startle response to 20-s acoustic pulses” value [5] of the same compound?
Answer: Its value is -4.02.

Question: With `CC(C)COCC(CN(Cc1ccccc1)c1ccccc1)N1CCCC1` (configuration not stated) [Bepridil hydrochloride] as the compound, how does the “habituation to 1-s acoustic pulses” value [7] read?
Answer: The value was -6.51.

Question: And the “optomotor response to red moving lines” value [4]?
Answer: Its value is 3.6.

Question: What about the “optomotor response to green moving lines” value [3] of the same compound?
Answer: The value was -2.16.

Question: Which “activity during period 15” value [8] does the source give for `Cc1ccc(-c2cc(C(F)(F)F)nn2-c2ccc(S(N)(=O)=O)cc2)cc1` [Celecoxib] here?
Answer: Its value is 3.28.

Question: What about the “optomotor response to blue moving lines” value [2] of the same compound?
Answer: Its value is -3.07.

Question: And the optomotor response [6]?
Answer: The optomotor response was -11.4.

Question: With `C[C@]12CC[C@@H]3c4ccc(O)cc4C[C@@H](CCCCCCCCC[S+]([O-])CCCC(F)(F)C(F)(F)F)[C@H]3[C@@H]1CC[C@@H]2O` (some centres not stated) as the compound, how does the “optomotor response to red moving lines” value [4] read?
Answer: Its value is -3.73.

Question: And the “startle response to 20-s acoustic pulses” value [5]?
Answer: Its value is 0.769.

Question: For `CN(C)CCc1c[nH]c2ccc(Cn3cncn3)cc12` [Rizatriptan benzoate], which “optomotor response to blue moving lines” value [2] is on record?
Answer: The value was 3.13.

Question: Which results are given for `C[C@@H](O[C@H]1OCCN(Cc2n[nH]c(=O)[nH]2)[C@H]1c1ccc(F)cc1)c1cc(C(F)(F)F)cc(C(F)(F)F)c1` [Aprepitant]?
Answer: optomotor response to red moving lines [4]: -4.19; optomotor response to green moving lines [3]: 4.81; optomotor response [6]: 7.32

Question: Which results are given for `CN1CCC[C@@H]1CCO[C@](C)(c1ccccc1)c1ccc(Cl)cc1` [Clemastine fumarate]?
Answer: excitability to 1-s acoustic pulses [1]: 15.4; optomotor response to red moving lines [4]: 16.7

Question: Which results are given for `Nc1ncn([C@H]2C[C@H](O)[C@@H](CO)O2)c(=O)n1` [Decitabine]?
Answer: excitability to 1-s acoustic pulses [1]: 6.23; optomotor response to blue moving lines [2]: -0.954; optomotor response to green moving lines [3]: 0.0025; optomotor response [6]: 1.67

Question: Which “habituation to 1-s acoustic pulses” value [7] does the source give for `CN1CC2c3ccccc3Oc3ccc(Cl)cc3C2C1` (configuration not stated) [Asenapine maleate] here?
Answer: Its value is -9.25.

Question: What about the “optomotor response to red moving lines” value [4] of the same compound?
Answer: The value was -5.48.

Question: And the “activity during period 15” value [8]?
Answer: Its value is 40.8.

Question: And the “optomotor response to green moving lines” value [3]?
Answer: The value was -9.85.

Question: With `COC(=O)C1=C(C)NC(C)=C(C(=O)OC(C)C)C1c1cccc2nonc12` (configuration not stated) [Isradipine] as the compound, how does the “optomotor response to red moving lines” value [4] read?
Answer: Its value is -7.63.

Question: What about the “startle response to 20-s acoustic pulses” value [5] of the same compound?
Answer: The value was -10.3.

Question: Which “activity during period 15” value [8] does the source give for `COc1cc([C@@H]2c3cc4c(cc3[C@@H](O[C@@H]3O[C@@H]5CO[C@@H](C)O[C@H]5[C@H](O)[C@H]3O)[C@H]3COC(=O)[C@H]23)OCO4)cc(OC)c1O` [Etoposide] here?
Answer: Its value is -4.13.

Question: What about the “optomotor response to blue moving lines” value [2] of the same compound?
Answer: Its value is 6.33.

Question: For `CC(C)[C@H]1CC[C@H](C(=O)N[C@H](Cc2ccccc2)C(=O)O)CC1` [Nateglinide], which “habituation to 1-s acoustic pulses” value [7] is on record?
Answer: The value was 0.774.

Question: What about the “optomotor response to red moving lines” value [4] of the same compound?
Answer: The value was 12.8.

Question: What about the “activity during period 15” value [8] of the same compound?
Answer: Its value is -0.384.

Question: What about the “optomotor response to green moving lines” value [3] of the same compound?
Answer: The value was 4.02.

Question: What about the “startle response to 20-s acoustic pulses” value [5] of the same compound?
Answer: The value was 3.57.

Question: What does the source list for `CCCCCCCCc1ccc(CCC(N)(CO)CO)cc1`?
Answer: habituation to 1-s acoustic pulses [7]: 3.87; optomotor response to red moving lines [4]: 2.93

Question: Which “habituation to 1-s acoustic pulses” value [7] does the source give for `CN(C)CCc1c[nH]c2ccc(C[C@H]3COC(=O)N3)cc12` [Zolmitriptan] here?
Answer: The value was -1.85.

Question: And the “excitability to 1-s acoustic pulses” value [1]?
Answer: The value was 3.25.

Question: What about the “optomotor response to red moving lines” value [4] of the same compound?
Answer: The value was 2.8.

Question: What about the “optomotor response to green moving lines” value [3] of the same compound?
Answer: Its value is 6.88.

Question: For `CCc1c2c(nc3ccc(OC(=O)N4CCC(N5CCCCC5)CC4)cc13)-c1cc3c(c(=O)n1C2)COC(=O)[C@]3(O)CC`, which “habituation to 1-s acoustic pulses” value [7] is on record?
Answer: Its value is 10.3.

Question: What about the “excitability to 1-s acoustic pulses” value [1] of the same compound?
Answer: The value was 6.46.

Question: And the “optomotor response to red moving lines” value [4]?
Answer: The value was -8.71.

Question: And the “optomotor response to green moving lines” value [3]?
Answer: The value was -1.18.

Question: What about the optomotor response [6] of the same compound?
Answer: The optomotor response was 0.47.

Question: Which results are given for `Cc1ccc(N(CC2=NCCN2)c2cccc(O)c2)cc1` [Phentolamine Mesylate]?
Answer: excitability to 1-s acoustic pulses [1]: 15.7; startle response to 20-s acoustic pulses [5]: -1.56; optomotor response [6]: 7.53

Question: What does the source list for `COc1c(C)c2c(c(O)c1C/C=C(\C)CCC(=O)O)C(=O)OC2` [Mycophenolic acid]?
Answer: habituation to 1-s acoustic pulses [7]: 1.78; excitability to 1-s acoustic pulses [1]: 0.774; startle response to 20-s acoustic pulses [5]: 2.15

Question: For `CCCc1nn(C)c2c(=O)[nH]c(-c3cc(S(=O)(=O)N4CCN(C)CC4)ccc3OCC)nc12` [Sildenafil citrate], which “habituation to 1-s acoustic pulses” value [7] is on record?
Answer: Its value is -2.79.
